Measurements: the supplement of paper PMC13380429
Structures can show the parent of a compound that is named as a salt. Values without a mark were called inactive.

Test system: Vero E6 infected with SARS-CoV-2
Assay: inhibition of SARS-CoV-2 cytopathic effect; higher = more antiviral protection, active = above 15
Conditions: 48 h

Row | SMILES | inhibition of SARS-CoV-2 cytopathic effect (1 nM) [%] | inhibition of SARS-CoV-2 cytopathic effect (8.33 nM) [%] | inhibition of SARS-CoV-2 cytopathic effect (100 nM) [%] | inhibition of SARS-CoV-2 cytopathic effect (833.33 nM) [%] | inhibition of SARS-CoV-2 cytopathic effect (10000 nM)
1 | C=C1/C(=C\C=C2/CCC[C@]3(C)[C@@H]([C@H](C)/C=C/[C@H](C)C(C)C)CC[C@@H]23)C[C@@H](O)C[C@@H]1O [doxercalciferol] | 0.83 | 0.03 | 0.98 | 2.04 | 2.69%
2 | Cc1cc2c(N3CCCC3)nc(N3CCCC3)nc2n1C | 1.39 | 5.02 | 4.75 | 3.21 | 3.47%
3 | C#Cc1cccc2c1c(C(=O)c1ccc(Cn3c(C)nc4cnccc43)c(F)c1)cn2C(=O)N(C)C | -0.44 | -1.26 | 0.63 | -0.09 | -1.98%
4 | Cc1oc(=O)oc1CN1CCN(c2cc3c(cc2F)c(=O)c(C(=O)O)c2n3C(C)S2)CC1 (stereo not given) [prulifloxacin] | 0.31 | -0.69 | -3.24 | -1.97 | -3.69%
5 | CCOCCn1c(N2CCCN(C)CC2)nc2ccccc21 [emedastine] | -2.21 | 0.36 | -2.49 | 1.46 | -0.01%
6 | O=C(O)c1ccc2nc(-c3cc(Cl)cc(Cl)c3)oc2c1 [tafamidis-meglumine] | -0.14 | -0.38 | -1.04 | 1.34 | 0.08%
7 | CN(C)C(=O)COC(=O)Cc1ccc(OC(=O)c2ccc(NC(=N)N)cc2)cc1 [Camostat mesylate] | 0.94 | -0.39 | -0.94 | 1.08 | -0.11%
8 | c1ccc(C(NCc2cccnc2)(c2ccccc2)c2ccccc2)cc1 | 1.69 | 4.02 | 1 | 1.58 | 2.26%
9 | CCCSc1nc(N[C@@H]2C[C@H]2c2ccc(F)c(F)c2)c2nnn([C@@H]3C[C@H](OCCO)[C@@H](O)[C@H]3O)c2n1 [ticagrelor] | -0.64 | 1.24 | -0.46 | 0.82 | 1.32%
10 | O=C(CBr)N1CC([N+](=O)[O-])([N+](=O)[O-])C1 | 1.69 | -0.07 | -1.43 | -1.12 | 0.95%
11 | NS(=O)(=O)c1cc2c(cc1Cl)NCNS2(=O)=O [hydrochlorothiazide] | 3.33 | 0.33 | 0.49 | 0.84 | -1.16%
12 | COc1ccc(CN(CCN(C)C)c2ncccn2)cc1 [thonzylamine] | 0.64 | 0.52 | 0.24 | 3.55 | -0.17%
13 | CCCN(CCC)C(=O)C(CCC(=O)O)NC(=O)c1ccccc1 (stereo not given) [proglumide] | 2.27 | -2.46 | -0.81 | 2.34 | -1.09%
14 | Nc1nc(=O)n([C@@H]2O[C@H](CO)[C@@H](O)[C@@H]2F)cc1I [fiacitabine] | -1.38 | -1.55 | 2.03 | -1.22 | -0.56%
15 | NCc1cc(O)no1 [muscimol] | -0.61 | 0.05 | 2.35 | 0.14 | 0.49%
16 | CN(C)CCc1c[nH]c2ccc(C[C@H]3COC(=O)N3)cc12 [zolmitriptan] | -2.55 | 2.01 | -1.58 | -2.13 | -2.93%
17 | CCN(CC)CCCCN1c2ccccc2Oc2ccc(Cl)cc21 | 0.59 | -2.15 | -2.29 | -3.45 | 40.9% (active)
18 | Cc1ccc(Cl)c(OCC(O)CNC(C)(C)C)c1 (stereo not given) [bupranolol] | 1.32 | -0.4 | -5.32 | -1.98 | -0.94%
19 | CCC(CC)Nc1cc(C)nc(Oc2c(C)cc(C)cc2C)c1C | -0.56 | 0.65 | -1.28 | 0.01 | -1.59%
20 | C[C@@H](O)[C@H]1C(=O)N2C(C(=O)O)=C(S[C@@H]3CN[C@H](C(=O)N(C)C)C3)[C@H](C)[C@H]12 [meropenem] | 0.11 | 1.38 | 0.18 | 6.2 | -0.92%

Row | SMILES | inhibition of SARS-CoV-2 cytopathic effect (1 nM) [%] | inhibition of SARS-CoV-2 cytopathic effect (8.33 nM) [%] | inhibition of SARS-CoV-2 cytopathic effect (100 nM) [%] | inhibition of SARS-CoV-2 cytopathic effect (833.33 nM) [%] | inhibition of SARS-CoV-2 cytopathic effect (10000 nM)
21 | CC(=O)Nc1cccc(O)c1 [metacetamol] | 1.03 | 5.41 | 3.07 | 4.81 | 4.76%
22 | COc1cc(SC)ccc1C(=O)N1CCC(Cc2ccccc2)CC1 | 4.96 | 7.9 | 8.76 | 9.01 | 7.35%
23 | O=C(O)C(=O)CBr [3-bromopyruvate] | -3.69 | 1.4 | 4.96 | 0.7 | 1.43%
24 | Nc1ncn([C@H]2C[C@H](O)[C@@H](CO)O2)c(=O)n1 [decitabine] | 3.33 | 3.36 | 4.5 | -1.04 | -3.03%
25 | O=C(O)c1cn(C2CC2)c2cc(N3CCNCC3)c(F)cc2c1=O [ciprofloxacin] | -2.01 | -1.59 | 0.61 | -0.98 | -2.99%
26 | N[C@@H]1c2cccnc2[C@H](OC(=O)N2CCC(n3c(=O)[nH]c4ncccc43)CC2)CC[C@H]1c1cccc(F)c1F [rimegepant] | -0.34 | 1.65 | -0.46 | -1.15 | 0.55%
27 | Cc1cccc(-c2[nH]c(C(C)(C)C)nc2-c2ccc3nccnc3c2)n1 | 3.48 | -0.18 | 0.8 | 0.91 | 1.69%
28 | COc1ccc(/C=C/C(=O)Nc2ccccc2C(=O)O)cc1OC [tranilast] | -0.23 | -1.52 | -1.22 | 0.97 | 1.42%
29 | Cn1cc(-c2ccc(S(=O)(=O)n3ccc(/C=C/C(=O)Nc4ccccc4N)c3)cc2)cn1 | -0.95 | 1.05 | -0.51 | -4.65 | -1.31%
30 | N#C/C(=C\c1ccc(O)c(O)c1)C(N)=O [tyrphostin-AG-99] | 3.54 | 0.59 | -0.43 | 3.25 | 0.46%
31 | Cc1cc(O)c(-c2ccc([C@@H](C)CN)cc2)c2c1[nH]c(=O)c1sccc12 | -2.25 | -1.13 | -0.22 | 3.77 | -23.9%
32 | Clc1ccc(Cn2c(CN3CCCC3)nc3ccccc32)cc1 [clemizole] | -3.82 | -2.64 | -3.58 | -3.06 | -6.74%
33 | CC(Cc1ccc(O)cc1)NCC(O)c1cc(O)cc(O)c1 (stereo not given) [fenoterol] | 2.01 | 0.82 | 2.19 | 2.52 | 0.86%
34 | O=C(CCCCCN1C(=O)c2cccc3cccc(c23)C1=O)NO [scriptaid] | 4.82 | 3.4 | -3.14 | -13.6 | -24.8%
35 | CC(C)(Oc1ccc(Cl)cc1)C(=O)OCCOC(=O)c1cccnc1 [etofibrate] | 0.78 | 2.82 | 0.41 | 0.22 | -10.1%
36 | CC[N+]1(C)CCCC(OC(=O)C(O)(c2ccccc2)c2ccccc2)C1 (stereo not given) [pipenzolate] | -0.09 | -0.02 | -2.48 | -0.83 | -1.6%
37 | Cc1cc(N2CCCCC2)nc2ccccc12 | -1.33 | 3.15 | -0.88 | 0.63 | 4.47%
38 | C=CC(=O)N1CCC[C@@H](n2nc(-c3ccc(Oc4ccccc4)cc3)c3c(N)ncnc32)C1 [ibrutinib] | -2.27 | -1.2 | 0.01 | -0.37 | 1.62%
39 | Cc1nnsc1C(=O)Nc1ccc(-n2nc(C(F)(F)F)cc2C(F)(F)F)cc1 | -4.22 | 2.91 | 0.56 | -0.23 | -10.5%
40 | CCCNC(C)(C)COC(=O)c1ccccc1 [meprylcaine] | 2.21 | -2.34 | -2.33 | -1.75 | -5.76%
